Legend:
Assay in all cases: DAPPL (digital affinity profiling via proximity ligation, sequencing); 10 mM Tris-HCl pH 7.5, 50 mM NaCl, 1 mM DTT, 4% glycerol, room temperature, 30 min; GST-TFs on glutathione beads, 16-mer random dsDNA library, 0.1% formaldehyde crosslink after washing; high values mean tight binding
Conditions in all cases: protein: recombinant; tags: N-terminal GST; dsDNA, one strand shown
FLI1 = biological target: T1, FLI1 (Homo sapiens, UniProt Q01543 1-452)
T1 sequence: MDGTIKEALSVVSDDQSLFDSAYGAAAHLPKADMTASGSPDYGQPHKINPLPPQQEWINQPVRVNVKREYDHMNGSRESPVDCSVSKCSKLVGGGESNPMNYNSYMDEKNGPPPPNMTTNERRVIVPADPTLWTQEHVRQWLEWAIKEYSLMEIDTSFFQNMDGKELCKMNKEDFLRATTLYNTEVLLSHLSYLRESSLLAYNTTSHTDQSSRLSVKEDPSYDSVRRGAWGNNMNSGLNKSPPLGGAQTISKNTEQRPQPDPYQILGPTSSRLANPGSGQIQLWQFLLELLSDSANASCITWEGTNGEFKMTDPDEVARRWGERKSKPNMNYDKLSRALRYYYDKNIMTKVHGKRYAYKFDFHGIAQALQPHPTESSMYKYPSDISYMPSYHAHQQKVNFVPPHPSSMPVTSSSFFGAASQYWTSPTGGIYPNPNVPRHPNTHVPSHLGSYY
Method in brief: (§1)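 Each value of binding signal is a hexamer's read frequency for a factor divided by the same hexamer's frequency in the tag-only sample. Barcoded, bead-captured GST fusions of human transcription factors made in yeast were pooled with that sample and incubated with 200 nmole of a random double-stranded 16-mer DNA library in Tris/NaCl/DTT/glycerol buffer at room temperature for 30 min. Washing, 0.1% formaldehyde crosslinking, proximity ligation, PCR and Illumina NextSeq500 sequencing followed.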

ELK1 = biological target: T2, ELK1 (Homo sapiens, UniProt P19419 1-428)
T2 sequence: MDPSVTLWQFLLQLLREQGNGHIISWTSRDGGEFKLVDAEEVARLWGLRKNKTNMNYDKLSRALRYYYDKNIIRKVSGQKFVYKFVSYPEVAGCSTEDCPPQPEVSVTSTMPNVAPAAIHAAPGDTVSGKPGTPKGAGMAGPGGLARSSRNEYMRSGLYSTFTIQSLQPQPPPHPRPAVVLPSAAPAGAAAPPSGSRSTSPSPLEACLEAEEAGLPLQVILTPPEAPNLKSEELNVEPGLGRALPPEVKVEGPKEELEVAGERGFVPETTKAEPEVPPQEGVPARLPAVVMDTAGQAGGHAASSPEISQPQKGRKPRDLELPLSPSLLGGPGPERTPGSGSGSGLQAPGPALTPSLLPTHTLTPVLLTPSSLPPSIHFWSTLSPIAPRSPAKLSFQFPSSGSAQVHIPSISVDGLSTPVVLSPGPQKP
Method in brief: as §1

GABPA = biological target: T3, GABPA (Homo sapiens, UniProt Q06546 1-454)
T3 sequence: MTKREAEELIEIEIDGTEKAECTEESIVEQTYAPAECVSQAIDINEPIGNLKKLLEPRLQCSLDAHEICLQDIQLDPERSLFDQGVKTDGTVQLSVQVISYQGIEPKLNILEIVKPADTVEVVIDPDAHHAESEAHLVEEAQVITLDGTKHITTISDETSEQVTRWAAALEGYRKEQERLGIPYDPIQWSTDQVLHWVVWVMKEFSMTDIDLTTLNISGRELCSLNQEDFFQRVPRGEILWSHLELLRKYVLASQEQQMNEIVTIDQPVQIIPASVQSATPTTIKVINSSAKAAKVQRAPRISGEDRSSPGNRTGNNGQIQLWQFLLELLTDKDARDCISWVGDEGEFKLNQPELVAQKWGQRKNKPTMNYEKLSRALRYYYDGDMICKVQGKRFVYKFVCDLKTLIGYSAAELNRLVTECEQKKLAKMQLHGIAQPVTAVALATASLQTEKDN
Method in brief: as §1

ERG = biological target: T4, ERG (Homo sapiens, UniProt P11308 1-479)
T4 sequence: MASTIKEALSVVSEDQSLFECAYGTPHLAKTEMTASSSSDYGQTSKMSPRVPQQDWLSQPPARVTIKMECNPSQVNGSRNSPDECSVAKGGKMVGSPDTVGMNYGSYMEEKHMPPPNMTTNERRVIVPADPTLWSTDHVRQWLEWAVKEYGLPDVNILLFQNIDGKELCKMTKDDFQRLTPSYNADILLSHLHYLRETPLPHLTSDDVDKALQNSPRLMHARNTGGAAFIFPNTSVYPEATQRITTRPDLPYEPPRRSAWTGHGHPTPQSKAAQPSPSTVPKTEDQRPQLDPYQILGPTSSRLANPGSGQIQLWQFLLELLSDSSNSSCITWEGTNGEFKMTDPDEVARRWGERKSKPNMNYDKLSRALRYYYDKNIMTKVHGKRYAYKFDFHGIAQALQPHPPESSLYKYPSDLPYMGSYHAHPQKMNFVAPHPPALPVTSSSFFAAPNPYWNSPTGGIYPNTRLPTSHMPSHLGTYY
Method in brief: as §1

ELF1 = ELF1 (Homo sapiens, UniProt P32519 1-619)
Method in brief: as §1

EHF = biological target: T5, EHF (Homo sapiens, UniProt Q9NZC4 1-300)
T5 sequence: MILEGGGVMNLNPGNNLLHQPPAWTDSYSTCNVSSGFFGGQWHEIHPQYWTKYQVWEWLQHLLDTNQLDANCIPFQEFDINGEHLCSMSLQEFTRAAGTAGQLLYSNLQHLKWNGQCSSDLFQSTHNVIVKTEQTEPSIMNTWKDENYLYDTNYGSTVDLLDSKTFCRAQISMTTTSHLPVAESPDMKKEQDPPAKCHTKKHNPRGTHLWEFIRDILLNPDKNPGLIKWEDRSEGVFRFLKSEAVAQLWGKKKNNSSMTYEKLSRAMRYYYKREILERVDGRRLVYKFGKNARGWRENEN
Method in brief: as §1

SPI1 = SPI1 (Homo sapiens, UniProt P17947 1-270)
Method in brief: as §1

SPIB = SPIB (Homo sapiens, UniProt Q01892 1-262)
Method in brief: as §1

ELK3 = biological target: T6, ELK3 (Homo sapiens, UniProt P41970 1-407)
T6 sequence: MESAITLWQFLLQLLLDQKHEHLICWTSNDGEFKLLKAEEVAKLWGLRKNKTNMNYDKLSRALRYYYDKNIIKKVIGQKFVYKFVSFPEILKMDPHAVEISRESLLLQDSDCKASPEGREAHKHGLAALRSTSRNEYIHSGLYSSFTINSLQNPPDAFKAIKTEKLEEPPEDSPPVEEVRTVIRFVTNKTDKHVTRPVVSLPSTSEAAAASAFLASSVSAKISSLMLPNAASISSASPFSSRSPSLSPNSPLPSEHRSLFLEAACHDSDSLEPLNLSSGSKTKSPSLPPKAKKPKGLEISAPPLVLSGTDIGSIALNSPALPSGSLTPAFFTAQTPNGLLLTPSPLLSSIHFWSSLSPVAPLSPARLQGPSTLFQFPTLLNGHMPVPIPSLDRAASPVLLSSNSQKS
Method in brief: as §1

Chain of SPIB (Q01892 whole entry): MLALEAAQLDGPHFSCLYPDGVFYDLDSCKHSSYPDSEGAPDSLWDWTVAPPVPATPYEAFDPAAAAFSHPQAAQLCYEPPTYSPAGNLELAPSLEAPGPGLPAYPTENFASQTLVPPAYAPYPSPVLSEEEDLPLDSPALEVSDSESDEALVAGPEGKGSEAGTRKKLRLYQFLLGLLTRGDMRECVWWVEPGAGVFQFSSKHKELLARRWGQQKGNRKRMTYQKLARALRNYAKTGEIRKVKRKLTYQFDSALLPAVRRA
Chain of ELF1 (P32519 whole entry): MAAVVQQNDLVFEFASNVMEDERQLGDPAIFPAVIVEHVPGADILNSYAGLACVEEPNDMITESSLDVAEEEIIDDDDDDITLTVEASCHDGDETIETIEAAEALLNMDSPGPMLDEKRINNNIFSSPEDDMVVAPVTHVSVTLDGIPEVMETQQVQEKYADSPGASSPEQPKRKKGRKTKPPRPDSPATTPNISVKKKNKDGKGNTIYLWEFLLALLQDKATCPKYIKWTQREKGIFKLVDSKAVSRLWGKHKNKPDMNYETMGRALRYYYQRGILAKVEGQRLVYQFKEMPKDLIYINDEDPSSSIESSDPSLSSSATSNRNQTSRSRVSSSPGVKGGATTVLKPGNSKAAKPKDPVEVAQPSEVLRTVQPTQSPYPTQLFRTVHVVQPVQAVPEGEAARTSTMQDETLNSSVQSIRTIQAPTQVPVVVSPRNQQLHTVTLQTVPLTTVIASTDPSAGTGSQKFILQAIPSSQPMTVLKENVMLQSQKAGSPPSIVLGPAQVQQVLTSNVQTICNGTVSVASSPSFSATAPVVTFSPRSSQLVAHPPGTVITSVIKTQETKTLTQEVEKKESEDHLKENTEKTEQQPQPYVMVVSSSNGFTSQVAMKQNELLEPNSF

Sequence	binding signal (FLI1)	binding signal (ELK1)	binding signal (GABPA)	binding signal (ERG)	binding signal (ELF1)	binding signal (EHF)	binding signal (SPI1)	binding signal (SPIB)	binding signal (ELK3)
TACTTG	1.39 fold enrichment (6-mer frequency, TF over GST control)	1.39 fold enrichment (6-mer frequency, TF over GST control)	1.34 fold enrichment (6-mer frequency, TF over GST control)	1.18 fold enrichment (6-mer frequency, TF over GST control)	1.32 fold enrichment (6-mer frequency, TF over GST control)	1.32 fold enrichment (6-mer frequency, TF over GST control)	1.27 fold enrichment (6-mer frequency, TF over GST control)	1.44 fold enrichment (6-mer frequency, TF over GST control)	1.35 fold enrichment (6-mer frequency, TF over GST control)
CTCCTT	1.92 fold enrichment (6-mer frequency, TF over GST control)	1.72 fold enrichment (6-mer frequency, TF over GST control)	1.7 fold enrichment (6-mer frequency, TF over GST control)	1.82 fold enrichment (6-mer frequency, TF over GST control)	1.94 fold enrichment (6-mer frequency, TF over GST control)	1.64 fold enrichment (6-mer frequency, TF over GST control)	1.71 fold enrichment (6-mer frequency, TF over GST control)	1.82 fold enrichment (6-mer frequency, TF over GST control)	1.65 fold enrichment (6-mer frequency, TF over GST control)
TCTACC	1.54 fold enrichment (6-mer frequency, TF over GST control)	1.67 fold enrichment (6-mer frequency, TF over GST control)	1.58 fold enrichment (6-mer frequency, TF over GST control)	1.61 fold enrichment (6-mer frequency, TF over GST control)	1.59 fold enrichment (6-mer frequency, TF over GST control)	1.61 fold enrichment (6-mer frequency, TF over GST control)	1.54 fold enrichment (6-mer frequency, TF over GST control)	1.68 fold enrichment (6-mer frequency, TF over GST control)	1.43 fold enrichment (6-mer frequency, TF over GST control)
AAACTA	1.17 fold enrichment (6-mer frequency, TF over GST control)	1.23 fold enrichment (6-mer frequency, TF over GST control)	1.23 fold enrichment (6-mer frequency, TF over GST control)	1.23 fold enrichment (6-mer frequency, TF over GST control)	1.27 fold enrichment (6-mer frequency, TF over GST control)	1.32 fold enrichment (6-mer frequency, TF over GST control)	1.22 fold enrichment (6-mer frequency, TF over GST control)	1.22 fold enrichment (6-mer frequency, TF over GST control)	1.34 fold enrichment (6-mer frequency, TF over GST control)
TTCATT	1.25 fold enrichment (6-mer frequency, TF over GST control)	1.19 fold enrichment (6-mer frequency, TF over GST control)	1.16 fold enrichment (6-mer frequency, TF over GST control)	1.2 fold enrichment (6-mer frequency, TF over GST control)	1.24 fold enrichment (6-mer frequency, TF over GST control)	1.21 fold enrichment (6-mer frequency, TF over GST control)	1.21 fold enrichment (6-mer frequency, TF over GST control)	1.22 fold enrichment (6-mer frequency, TF over GST control)	1.23 fold enrichment (6-mer frequency, TF over GST control)
TTTCCC	1.65 fold enrichment (6-mer frequency, TF over GST control)	1.69 fold enrichment (6-mer frequency, TF over GST control)	1.76 fold enrichment (6-mer frequency, TF over GST control)	1.88 fold enrichment (6-mer frequency, TF over GST control)	1.61 fold enrichment (6-mer frequency, TF over GST control)	1.69 fold enrichment (6-mer frequency, TF over GST control)	1.69 fold enrichment (6-mer frequency, TF over GST control)	1.81 fold enrichment (6-mer frequency, TF over GST control)	1.75 fold enrichment (6-mer frequency, TF over GST control)
CTTAGG	1.1 fold enrichment (6-mer frequency, TF over GST control)	1.12 fold enrichment (6-mer frequency, TF over GST control)	1.15 fold enrichment (6-mer frequency, TF over GST control)	1.19 fold enrichment (6-mer frequency, TF over GST control)	1.17 fold enrichment (6-mer frequency, TF over GST control)	1.14 fold enrichment (6-mer frequency, TF over GST control)	1.09 fold enrichment (6-mer frequency, TF over GST control)	1.08 fold enrichment (6-mer frequency, TF over GST control)	1.05 fold enrichment (6-mer frequency, TF over GST control)

— publication PMC7862700, “An all-to-all approach to the identification of sequence-specific readers for epigenetic DNA modifications on cytosine”
